CHX counter = Cycloheximide Counterscreen for Small Molecule Inhibitors of Shiga Toxin. 12% of 300,000 active. cell reporter, cycloheximide protein synthesis inhibition counterscreen. max response, %. AID 2314, 2010; in the data active means max response mostly above about 13%, no sharp cut-off; inactive means mostly below about 14%; further: read at 38.3 µM for the half of the compounds with a filed dose
Pf growth 48h = Primary qHTS for delayed death inhibitors of the malarial parasite plastid, 48 hour incubation; 5.9% of 310,000 active; P. falciparum luciferase growth in erythrocytes, 48 h; Potency, µM (series often up to 28.7 µM), actives largely listed as inhibitors; AID 504832, 2011
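Luciferase-expressing P. falciparum in infected erythrocytes (2% hematocrit, 0.1% parasitemia final) in RPMI 1640/0.5% Albumax were exposed to compound for 48 hours at 37 C, 5% CO2; growth read as luminescence.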
Shiga inhibitor = A qHTS for Small Molecule Inhibitors of Shiga Toxin; Vero cells, Shiga toxin protein synthesis inhibition reporter; 9.2% of 290,000 active; inhibition, % at 38.7 µM; in the data active means inhibition mostly above about 28%, no sharp cut-off; inactive means mostly below about 43%
Pf growth 96h = Primary qHTS for delayed death inhibitors of the malarial parasite plastid, 96 hour incubation; P. falciparum luciferase reporter growth, 96 h; Potency, µM (doses to about 28.7 µM), most hits filed as inhibitors; 6.9% of 320,000 active; AID 504834, 2011
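P. falciparum expressing integrated firefly luciferase grown in erythrocytes (2% hematocrit, 0.05% parasitemia final) with compounds for 96 hours at 37 C, 5% CO2. Growth inhibition read as loss of luminescence after adding luciferase detection reagent.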
LmPK inh = qHTS Assay for Inhibitors of Leishmania Mexicana Pyruvate Kinase (LmPK); Potency, µM (highest dose often 57.5 µM), actives largely listed as inhibitors; 0.37% of 290,000 active; purified LmPK, Kinase-Glo ATP luminescence, 1 h
Target sequence (Q27686 whole entry, looked up): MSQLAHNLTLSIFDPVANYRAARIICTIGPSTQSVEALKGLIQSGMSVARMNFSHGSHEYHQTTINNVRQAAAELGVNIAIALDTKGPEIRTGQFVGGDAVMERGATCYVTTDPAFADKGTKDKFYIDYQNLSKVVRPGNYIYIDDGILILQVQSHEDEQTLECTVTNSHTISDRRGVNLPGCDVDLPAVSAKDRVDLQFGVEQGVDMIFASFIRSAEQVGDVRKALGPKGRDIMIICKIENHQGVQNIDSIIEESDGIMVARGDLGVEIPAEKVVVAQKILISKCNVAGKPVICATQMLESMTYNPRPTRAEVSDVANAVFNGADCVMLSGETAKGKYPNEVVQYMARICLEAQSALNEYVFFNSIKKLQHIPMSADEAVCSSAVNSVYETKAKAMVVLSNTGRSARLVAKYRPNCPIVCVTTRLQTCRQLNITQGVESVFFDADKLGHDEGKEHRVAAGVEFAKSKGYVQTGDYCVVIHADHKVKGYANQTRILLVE
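ATP generated from ADP (0.1 mM) and PEP (0.5 mM) by 0.1 nM LmPK over 1 h at room temperature (pH 7.2 imidazole buffer) was detected by coupled luciferase luminescence. Values were normalized to uninhibited and no-enzyme wells.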
Large screens that a line does not name were inactive. Rows were chosen to be rich in hits. Some 22% of all compounds tested hit in one or more screens of this group. Unless noted, the call rests on the fitted dose curve; in most records, active means well fitted inhibition curve with a large enough effect; inconclusive means small, poorly fitted or top-dose-only effect, or another doubt; inactive means no such curve, though single readings can be large or run the other way.

O=C(C1CCN(Cc2nc(-c3ccc(Cl)cc3)no2)CC1)N1CCOCC1	none
Cc1cccc(NC(=O)CSCC(=O)Nc2cc(Cl)ccc2N2CCN(C)CC2)c1	Pf growth 48h inconclusive, Pf growth 96h inconclusive
Cn1nc(OC(=O)Nc2ccc(Cl)cc2)cc1C(F)(F)F	CHX counter 17 (no result: Pf growth 96h)
N#C/C(=C\c1cccs1)C(=O)NCc1ccco1	CHX counter 39, Shiga inhibitor 56, Pf growth 96h inconclusive
COc1ccc2cc(CN(CCCN3CCOCC3)Cc3nnnn3C3CCCC3)c(=O)[nH]c2c1	Pf growth 48h 10µM, Pf growth 96h 5.2µM
COc1ccccc1CN(C)CC(=O)Nc1ccc(Cl)cc1F	none
COc1ccc(Cl)cc1NC(=O)C(C)N(C)Cc1ccc(C(F)(F)F)cc1 (centres undefined)	Pf growth 48h 7.38µM, Pf growth 96h 2.08µM
COc1ccccc1C(=O)NC(=S)Nc1ccc(N2CCCC2)cc1	none
O=C(OCCCN=C1NS(=O)(=O)c2ccccc21)c1ccc([N+](=O)[O-])cc1	none
CCOc1cncc(/C=C/CCNC)c1	none (no result: Pf growth 48h, Pf growth 96h, LmPK inh)
O=C1CC(c2ccc(F)cc2)c2cc3c(cc2N1)CCC3 (centres undefined)	Pf growth 48h 14.7µM
Cc1cccc(C)c1N=C1NN=C(c2ccccc2F)CS1	Pf growth 96h inconclusive
Cc1ccc(-c2cc(C(=O)Nc3cc(C)on3)c3ccccc3n2)cc1	Pf growth 48h inconclusive
COc1ccc(C(CNC(=O)COc2ccc(Cl)c(C)c2)N2CCCCC2)cc1 (centres undefined)	Pf growth 48h inconclusive
C=CCn1c(O)c(C(C)=NCCC(c2ccccc2)c2ccccc2)c(=O)[nH]c1=O	Pf growth 96h 12µM
CC1(C)CC(=O)C(C2=NC3(CCCCC3)Cc3ccccc32)=C(O)C1	Pf growth 48h inconclusive, Pf growth 96h inconclusive
Cc1cccc(NC(=O)NCc2ccccn2)c1	CHX counter 27, Pf growth 48h inconclusive, Shiga inhibitor 51
Cc1ccc(Nc2nc(-c3c(C)nc4ncccn34)cs2)cc1	Pf growth 48h inconclusive
CCOC(=O)C1=C(C)NC(=O)CC1c1cc(OC)c(OC)cc1Br (centres undefined)	Pf growth 48h 0.465µM, Pf growth 96h inconclusive
CCOC(=O)CC1COCCN1C(=O)CCc1nnc(-c2ccsc2)o1 (centres undefined)	CHX counter 33
Cc1ccc(-c2cc3nc(-c4ccccc4)cc(N)n3n2)cc1	CHX counter 37.6, Pf growth 48h inconclusive, Shiga inhibitor 81.7
Cc1ccc(CCNC(=O)C2CC(=O)N(C3CCCCC3)C2)cc1 (centres undefined)	Pf growth 96h 1.47µM
Clc1cccc(Cl)c1-c1noc(CN2CCOCC2)n1	Pf growth 48h 10.4µM, Pf growth 96h inconclusive
c1ccc(OCCCN2CCCC2)cc1	none (no result: Pf growth 48h)
COc1ccc(C(=O)O/N=C(\N)c2ccc(OC)c(OC)c2)c(OC)c1	CHX counter 48, Shiga inhibitor 93
CC[n+]1ccccc1/C=C1\Sc2ccc(C)cc2N1C	Pf growth 48h 1.04µM
CCN=C1NN=C(c2cc(C)n(Cc3ccco3)c2C)CS1	CHX counter 87, Shiga inhibitor 138
O=C(NCc1cccnc1)Nc1ccc(Cl)cc1	CHX counter 17.9, Pf growth 96h inconclusive
O=C(C1COc2ccccc2O1)N1CCN(c2ccccc2)CC1 (centres undefined)	Pf growth 48h inconclusive (no result: Pf growth 96h)
COc1cc(NC(=O)C/C(C)=N/NC(=O)c2cccs2)c(OC)cc1Cl	CHX counter 25.3, Shiga inhibitor 67.5
Nc1nc(CN2CCN(c3ccccc3)CC2)nc(N2CCCc3ccccc32)n1	Pf growth 48h inconclusive, Pf growth 96h 9.3µM
Cc1csc(=O)n1CCC(=O)OCC(=O)c1ccc(Br)cc1	none (no result: CHX counter, Shiga inhibitor, LmPK inh)
CCOc1ccc(CN2C(=O)c3ccccc3Sc3ccc(C(=O)NCc4ccc(C)cc4)cc32)cc1	none (no result: Pf growth 48h, Pf growth 96h, LmPK inh)
CN(C)c1ccc(/C=N/N=C2/NC(=O)/C(=C/c3ccc([N+](=O)[O-])cc3)S2)cc1	CHX counter 28, Shiga inhibitor 54
CC(C)c1ccc(NC(=O)CN2C(=O)NC(Cc3c[nH]c4ccccc34)C2=O)cc1 (centres undefined)	Pf growth 48h inconclusive (no result: CHX counter, Shiga inhibitor, LmPK inh)
COc1ccc(CNc2cc(C)ccc2C)c(OC)c1OC	Pf growth 48h inconclusive (no result: Pf growth 96h)
CC(=O)N(c1nc(CCl)cs1)c1c(C)cc(C)cc1C	Pf growth 96h inconclusive
CCNc1nc(NCC)n2c(SC(C(=O)Nc3cc(Cl)cc(Cl)c3)c3ccccc3)nnc2n1 (centres undefined)	Pf growth 96h 10µM
COc1ccc(NC(=S)N/N=C/c2cccn2Cc2ccccc2F)cc1	Pf growth 48h inconclusive
O=C(O)c1ccc(/C=N/N2CCN(Cc3ccc(Cl)cc3)CC2)cc1	none
COc1ccc(C(=O)NC(C)C2CC3CCC2C3)cc1 (centres undefined)	CHX counter 10.9, Pf growth 96h inconclusive
CC(=O)Nc1cc(O)cc(O)c1	none
O=C1CCCCC1C(=O)c1cn(-c2ccc(Cl)c(Cl)c2)nn1 (centres undefined)	Pf growth 96h inconclusive
COc1ccc(N(CC(=O)N2CCN(Cc3ccccc3)CC2)S(=O)(=O)c2ccccc2)cc1	Pf growth 48h inconclusive, Pf growth 96h 5.86µM
CCN=c1sc(C(=O)NCCc2ccccc2)cc(=O)n1CC	CHX counter 47, Pf growth 48h inconclusive, Shiga inhibitor 97
Cc1nccn1CCOc1ccc(Cl)cc1	none (no result: Shiga inhibitor)
C/C(=N/NC(N)=S)c1ccccc1[N+](=O)[O-]	none
O=C(NC1CCN(S(=O)(=O)c2ccccc2)CC1)c1ccccc1	Pf growth 96h 14.7µM
O=C(C1=C(O)C(=O)N(CCCn2ccnc2)C1c1cccc(Br)c1)c1ccco1 (centres undefined)	none
O=C(NCC(c1ccco1)N1CCc2ccccc2C1)C(=O)Nc1ccccc1F (centres undefined)	none (no result: CHX counter, Shiga inhibitor, LmPK inh)
CCOC(=O)C1CCN(CC(=O)c2c(C)n(C)c3ccc(OC)cc23)CC1	none
COc1ccccc1C(=O)Nc1ccc(Cc2ccncc2)cc1	CHX counter 12.9
Cc1ccc(NC(=O)CC(C)S(=O)(=O)c2ccc3c(c2)NC(=O)CO3)cc1C (centres undefined)	Pf growth 48h inconclusive, Pf growth 96h 12µM
CCc1nnc(NC(=O)C=C(C)C)s1	CHX counter 32, Shiga inhibitor 39, Pf growth 96h inconclusive
COc1ccc(S(=O)(=O)N2CCCCC2)cc1NC(=O)c1ccc2ccccc2n1	none
O=C(CCc1nc2ccccc2c(=O)[nH]1)Nc1cc(Cl)ccc1N1CCCCC1	Pf growth 48h 10.4µM, Pf growth 96h inconclusive (no result: CHX counter, Shiga inhibitor, LmPK inh)
